Experimental data taken from PubChem BioAssay (NCI).
Where “and” joins values, the source holds several entries; their conditions need not be identical. Equal entries are not always repeated. About 83,000 compounds went through this panel and 20% of them were active in at least one assay; those are over-represented in the sample as a whole.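 Plates (96-well) were seeded with cells, treated with compound at one concentration, and incubated for 48 hours before percent growth was determined.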 A number with no mark means an inactive call. Calls of active or inactive are those of the source. Rule for the calls: active = growth percent below 10; inactive = the rest.

tested on: MDA-MB-468 breast; assay: NCI-60 one-dose screen, 48 h (100 = growth as untreated, 0 = no growth, -100 = all killed); conditions: 10 µM unless noted

SMILES	growth
CC(C)(C)c1ccc(C(O)CCCN2CCC(C(O)(c3ccccc3)c3ccccc3)CC2)cc1 (stereo not given)	-97.1% (active)
Cc1cc(-c2noc(C(F)(F)F)n2)ccc1N1CCN(c2cc(C(=O)N(C)C)no2)CC1	15.2%
CC1(C)CC(=O)C=C(N)C1	90.5%
O=S(=O)(NCCNc1nccc(-n2cnc3ccccc32)n1)c1ccc(C(F)(F)F)cc1	26.4%
COc1ccc(-c2cc(-c3cccnc3)nc3sc4c(Cl)nnnc4c23)cc1OC	80.1%
Cc1nc(Nc2ccc(N)cc2)c2ccccc2n1	86.9%
CNCCCOc1c(Br)cc(CCNC(=O)/C(Cc2cc(Br)c(OC)c(Br)c2)=N/O)cc1Br	3.11% (active)
COc1ccc(C2=CC(c3ccc(Oc4ccnc5cc(Cl)ccc45)c(OC)c3)c3c(nc(OC)[nH]c3=O)N2)cc1 (stereo not given)	61.4%
CCCCCCCCCCCCSC(=N)N	-58.5% (active)
CCCn1c(=S)sc2c(NNC(C)=O)nc(C)nc21	93.1%
Cc1nc2ccc(-n3c(-c4ccc(Cl)cc4)nc4ccccc4c3=O)cc2n1Cc1ccccc1	77.6%
Nc1ccc(N)c([N+](=O)[O-])c1	88%
Nc1ccc(-c2cc3c(NCc4ccccc4)ncnc3s2)cc1	4.36% (active)
O=C(Nc1ccc(Cl)cc1F)c1cc(Cl)ccc1O	-20.2% (active)
CC(C)N=c1cc2n(-c3ccc(Cl)cc3)c3ccccc3nc-2cc1Nc1ccc(Cl)cc1	-45.1% (active) and -53.3% (active) and -42.4% (active)
